Screens: PubChem, National Center for Advancing Translational Sciences (NCATS)
IkB signaling = IkB Signaling. 110,000 tested, 0.04% active. ABC-DLBCL IkBa-CBG/CBR dual luciferase ratio, 4 h; response scale: scaled: untreated 0%, proteasome inhibitor 100%. AID 445, 2006. Potency, µM (highest dose often 57.1 µM), without a hit: at the top dose IkBa stabilization activation; active = well fitted curve in the direction sought with a large enough effect in the signal ratio, not every such curve was filed as active; inconclusive = small, poorly fitted or top-dose-only effect, or a change in a side signal; the % refers to the signal ratio;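 note: the direction sought is a rising ratio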
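Curves were fitted separately to fusion (green), unfused (red) and ratio luminescence, then classed by r2, magnitude and activity. Cells: OCI-Ly3, 4 h compound plus doxycycline at 37C; 10 uM MG-132 defined full response.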
p53ts 39C kill = qHTS Screen for Compounds that Selectively Target Cancer Cells with p53 Mutations: Cytotoxicity of p53ts Cells at the Nonpermissive Temperature; H1299-p53A138V viability at 39C, ATP luminescence, 24 h; Potency, µM (doses to about 46.1 µM), inactives show top-dose activity change, negative = cell killing, most hits filed as cytotoxic; 130,000 tested, 1.5% active; note: % is set by controls: 0 for no effect and ±100 for the full control effect; nearly all actives have a fitted effect of over 55% in size
p53ts 32C kill = qHTS Screen for Compounds that Selectively Target Cancer Cells with p53 Mutations: Cytotoxicity of p53ts Cells at the Permissive Temperature. H1299-p53A138V at 32C, ATP luminescence viability, 24 h. Potency, µM (titrated, usually from 46.1 µM), for the others: at the highest dose activity change, negative = cytotoxicity, hits mostly cytotoxic. 130,000 tested, 0.93% active;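 note: 0% = DMSO and -100% = full killing by reference compound; nearly all actives have a fitted effect of over 55% in size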
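Cells: H1299 p53ts (A138V), 600/well, pre-incubated 16–30 h at 37C. Cpd up to 46 uM, 24 h, 32C. Readout: ATPlite luminescence, 20 min RT. Normalization: DMSO vs tamoxifen 100 uM. AC50 by Hill equation.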
Peg3 imprint = qHTS Assay for Compounds that Induce Erasure of Genomic Imprints | mouse ES Peg3-LacZ reporter, beta-gal luminescence, 40 h | 110,000 tested, 0.02% active | Potency, µM (titrated, usually from 60.7 µM), for the others: at the top dose activity change, positive = activation, most hits filed as activators
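Readout: BetaGlo luminescence (5 min, room temp) for LacZ from the normally silent maternal Peg3 allele in female Peg3LacZ-Neo ES cells. Cells 300/well, 40 h, 37C, 5% CO2. Data normalized per plate to negative controls.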
The depositor's hits bear a star; ? = inconclusive; . = not tested or not shown; ! = a repeat was not active; [ ] = remark or other dose. Only some compounds are listed: those with a hit (about 1.7% of all), similar ones and a draw of the others. Unless noted, calls come from the whole dose curve; as a rule, active = well fitted curve in the direction sought with a large enough effect; inconclusive = small, poorly fitted or top-dose-only effect, or another doubt; inactive = no such curve, though single readings can be large; an effect the other way counts as inactive or inconclusive. Potency is the fitted concentration of half-maximal effect.

SMILES	IkB signaling	p53ts 39C kill	p53ts 32C kill	Peg3 imprint
Cc1cc(/C=C2/C(=O)NN(c3ccccc3)C2=O)c(C)n1-c1cccc(O)c1	.	13µM*	.	.
CCCN(CCC)CCCNC(=O)C1CCN(c2nc3ccc(CC)cc3s2)CC1	?	?	13µM*	15%[10.9 µM]
COc1ccc(C(=O)N=c2nc3ccccn3s2)cc1	?	0.32µM*	0.79µM*	-73%
COc1cc(-c2cc3n(C)c(C)c(CCC(=O)O)c(=O)n3n2)cc(OC)c1OC	-1%	21%	5%	-6%[10.9 µM]
Cc1ccc(C(=O)Nc2ccc(C(=O)OCc3cc(=O)n4ccsc4n3)cc2)cc1	-3%	-13%	15%	-14%[10.9 µM]
COc1ccc(CN2C(=O)C(NC(=O)c3ccccc3OC)(C(F)(F)F)N=C2c2ccccc2)cc1 (centres undefined)	?	27%	9%	-12%[10.9 µM]
O=C(CC(c1ccccc1)c1cc(Br)ccc1O)NCC1(c2ccccc2)CCCC1 (centres undefined)	?	10µM*	?	-4%[10.9 µM]
C=C(C)Cn1c(SCC#N)nc2ccccc2c1=O	-2%	-8%	-5%	1µM*
CCCCS(=O)(=O)c1oc(-c2cccs2)nc1S(=O)(=O)c1ccc(F)cc1	?	3.2µM*	20µM*	-38%[10.9 µM]
COc1ccccc1-c1nc(-c2ccc(C)nc2OC)no1	-6%	?	?	-32%
COc1cccc(-c2cc(C(=O)N3CCN(c4ccc(F)cc4)CC3)no2)c1	7%	8%	-3%	-18%[10.9 µM]
COc1ccc(C/C(O)=C(\C#N)c2nc3ccccc3s2)cc1	?	13µM*	?	-7%
COc1ccccc1Cn1cc(C(=O)c2ccc(Cl)cc2)c(=O)c2ccccc21	?	13µM*	?	-14%[10.9 µM]
CCOC(=O)C1CCN(C(=O)c2cc3ccc4cccnc4c3[nH]2)CC1	?	-24%	-4%	-22%[10.9 µM]
Cc1cc2nc(-c3cccnc3SCC(=O)NCc3ccco3)[nH]c2cc1C	?	5µM*	5µM*	-94%
O=C(c1cc(-c2ccc(Cl)c(Cl)c2)on1)N1CCCC1	10%	4%	-4%	-9%
CCOc1ccccc1C(=O)NCC(c1ccc(N(C)C)cc1)N1CCc2ccccc21 (centres undefined)	?	-12%	6%	-11%[10.9 µM]
O[C@@H](c1cc(-c2ccc(Cl)cc2)nc2ccccc12)C1CCCCN1 (some centres undefined)	.	.	.	-5%[10.9 µM]
Oc1ccc(/C=C/c2cc(O)cc(O)c2)cc1	0%	6.3µM*	10µM*!	-39%
C/C(=N\NC(=O)c1ccncc1)c1ccc2ccccc2c1O	-1%[11.4 µM]	2µM*	?	-37%[10.9 µM]
CCCCC(=O)Nc1nnc(S(=O)(=O)N(CC)c2cc(C)cc(C)c2)s1	?	3%	-3%	-14%[10.9 µM]
Cc1cc(N)c2ccccc2[n+]1CCCCCCCCCCCCCC[n+]1c(C)cc(N)c2ccccc21	?	13µM*	?	-58%
COc1ccc(CC(=O)N2CCN(c3ccccn3)CC2)cc1	2%	12%	14%	-10%
Cc1nc2c(ccc3nc(NC(=O)c4ccc5c(c4)OCCO5)sc32)s1	?	3.2µM*	4µM*	-1%
Cc1cccc(C)c1NC(=O)Cn1c(=O)n(CCC(=O)NCc2ccc3c(c2)OCO3)c(=O)c2sccc21	-1%	10%	9%	-6%[10.9 µM]
SMILES	IkB signaling	p53ts 39C kill	p53ts 32C kill	Peg3 imprint
Cc1ccc(S(=O)(=O)NCC(Nc2cccc(Cl)c2)c2ccccc2)cc1 (centres undefined)	?	16µM*	?	-16%[10.9 µM]
CC1(C)CC(=O)c2sc(NC(=O)CN3CCCCC3)nc2C1	1%	8%	6%	23%
CN(Cc1ccccc1)S(=O)(=O)c1ccc(C(=O)Nc2nnc(C3CC3)o2)cc1	?	13µM*	1%	-27%
c1ccc(-c2ccc(N3CCCC4(CCNCC4)C3)cc2)cc1	5%[11.4 µM]	13µM*	20µM*	.
CCS(=O)(=O)c1oc(-c2ccc(F)cc2)nc1S(=O)(=O)c1ccccc1	?	2.5µM*	?	-38%[10.9 µM]
CC(C)Sc1ncc(Cl)c(C(=O)Nc2c(C(=O)Nc3ccccc3)oc3ccccc23)n1	1%	-15%	17%	8%[10.9 µM]
Cc1cccc(C(=O)Nc2nc3c(s2)CCCC3)c1	?	13µM*	10µM*	-28%[10.9 µM]
